HCV inh: qHTS Assay for Inhibitors of Hepatitis C Virus (HCV). Huh7.5.1 HCVcc-Cre infection, luciferase reporter, 44 h. Potency, µM (doses to about 41.8 µM), usual class: inhibitors. 340,000 compounds, 3.4% hits. AID 651820, 2012
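Whole-lifecycle infectious HCVcc-Cre system; cells 1,000/well, compound then virus (~0.5 moi) added 4 h after plating, 44 h culture. Luciferase read 15 sec following 15 min substrate incubation, room temp.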
VACV Venus inh: qHTS for Stage-Specific Inhibitors of Vaccinia Orthopoxvirus: Venus Reporter Primary qHTS; 330,000 compounds, 0.46% hits; Potency, µM (series often up to 36.5 µM), hits mostly inhibitors; Vaccinia virus Venus reporter expression, fluorescence; calls by dose curve; tested in A549 cells; also: nearly all actives have a fitted effect of over 30% in size
MARV entry inh: qHTS for inhibitors of binding or entry into cells for Marburg Virus. Potency, µM (series often up to 37.8 µM), hits mostly inhibitors. Marburg virus pseudotyped entry inhibition, cell reporter. 300,000 compounds, 1.8% hits; calls by dose curve; tested in HEK293 cells
LASV entry inh: qHTS for Inhibitors of binding or entry into cells for Lassa Virus; Lassa virus pseudotype entry inhibition, cell reporter; Potency, µM (titrated, usually from 37.9 µM), usual class: inhibitors; 300,000 compounds, 1.2% hits; AID 540256, 2011; calls by dose curve; tested in HEK293 cells; also: nearly all actives have a fitted effect of over 50% in size
HCMV inh: qHTS Assay for inhibitors of the human cytomegalovirus (HCMV) | activity change, negative = inhibition, % at 57.5 µM | AID 1259415, 2018 | 410,000 compounds, 4.5% hits | HFF cells, HCMV-luciferase reporter, 72 h; hits give low values; in the data active = activity change below about -60%; inconclusive = no clear call, values can overlap the other calls; inactive = above about -39%
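Two-dose cell screen: HFF monolayers treated with compounds and infected with luciferase-expressing HCMV at 1 PFU/cell, 72 h at 37C, then lysed for luciferase measurement.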
VACV mCherry inh: qHTS for Stage-Specific Inhibitors of Vaccinia Orthopoxvirus: mCherry Reporter Primary qHTS; Vaccinia virus mCherry reporter infection, fluorescence; Potency, µM (highest dose often 36.5 µM), hits mostly inhibitors; 310,000 compounds, 0.63% hits; calls by dose curve; tested in A549 cells; also: nearly all actives have a fitted effect of over 35% in size
HeLa G2M arrest: Cell cycle validation with wells to cells screening paradigm | shares compounds with MARV entry inh | HeLa cell cycle G2/M arrest, Hoechst DNA content imaging | Potency, µM, usual class: inhibitors | 25 compounds, 60% hits | AID 2441, 2010
WI-38 cytotox: High Content Assay for Compounds that inhibit the Assembly of the Perinucleolar Compartment: WI-38 Cytotoxicity | shares compounds with MARV entry inh | Potency, µM (top dose mostly 46.1 µM), actives largely listed as inhibitors | WI-38 normal lung fibroblasts, ATPLite luminescence ATP viability, 24 h | 120 tested, under 10 active
PNC assembly inh: High Content Assay for Compounds that inhibit the Assembly of the Perinucleolar Compartment: Confirmation of PNC Inhibition; shares compounds with MARV entry inh; PC3M PTB-GFP, PNC prevalence imaging, 16 h; Potency, µM (top dose mostly 46.1 µM), actives largely listed as inhibitors; 120 compounds, 50% hits; AID 2730, 2010
PC3M caspase: High Content Assay for Compounds that inhibit the Assembly of the Perinucleolar Compartment: PC3M Caspase 3/7 Activation. shares compounds with MARV entry inh. PC3M-GFP caspase 3/7 activation, luminescence, 24 h. activity change, positive = activation, % at 46.1 µM. 120 tested, under 10 active. AID 2731, 2010
HCV inh confirm: qHTS Assay for Inhibitors of Hepatitis C Virus (HCV): Confirmation Assay for Cherry-picked Compounds. shares compounds with HCV inh. 640 compounds, 78% hits. AID 720575, 2013. Potency, µM (titrated, usually from 41.8 µM), usual class: inhibitors. HCVcc-Cre infectious virus cell assay, luciferase, inhibition; also: nearly all actives have a fitted effect of over 80% in size
HCV cytotox: qHTS Assay for Inhibitors of Hepatitis C Virus (HCV): Cytotoxicity Counterscreen for Cherry-picked Compounds; shares compounds with HCV inh; HCV host cell line cytotoxicity counterscreen; Potency, µM (highest dose often 41.8 µM), hits mostly inhibitors; 640 compounds, 22% hits; AID 720576, 2013;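 also: 44 h compound exposure; nearly all actives have a fitted effect of over 55% in size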
Numbers stand for hits. Only some compounds are listed: those with a hit (about 7.8% of all), similar ones and a draw of the others. Unless noted, calls follow the shape of the dose curve; as a rule, active = well fitted curve in the direction sought with a large enough effect; inconclusive = small, poorly fitted or top-dose-only effect, or another doubt; inactive = no such curve, though single readings can be large; an effect the other way counts as inactive or inconclusive.

Screening COc1cc(NC(=O)c2ccccc2OCc2ccccc2)cc(OC)c1OC returned HCV inh inconclusive, HCMV inh inactive, HCV inh confirm 14.1µM and HCV cytotox inactive.
For COc1cc(=O)n2c(c1C(=O)N(C)Cc1nonc1C)CCN(Cc1cc(F)ccc1F)CC2 the results were VACV Venus inh inactive and VACV mCherry inh inactive.
`CCN(CC)c1ccc(/C=N/NC(=O)c2ccoc2C)c(O)c1` gave HCV inh 2.82µM, VACV Venus inh inconclusive, HCMV inh -100.0, VACV mCherry inh 1.12µM, HCV inh confirm 7.05µM and HCV cytotox 7.91µM.
CCc1ccccc1NC(=O)CSc1nc2ccccc2nc1Cc1cccc(OC)c1 was read as VACV Venus inh inactive, LASV entry inh inactive, HCMV inh inactive and VACV mCherry inh inactive.
Cc1cccc(-n2c(SCC(=O)Nc3ncc(Cl)cc3Cl)nc3ccccc32)c1 was read as HCV inh 11.2µM, VACV Venus inh inactive, MARV entry inh 1.16µM, LASV entry inh 0.82µM, HCMV inh -99.3, VACV mCherry inh 3.16µM, WI-38 cytotox inactive, PNC assembly inh 5.01µM and PC3M caspase inactive.
`c1ccc(CNCCC(Cc2ccccc2)c2ccco2)cc1` (stereo not drawn) gave HCV inh inactive, VACV Venus inh inactive, MARV entry inh inconclusive, LASV entry inh inconclusive, HCMV inh inactive and VACV mCherry inh inconclusive.
`CSc1nnc2c3ccccc3n(CCc3ccccc3)c2n1` gave HCV inh inconclusive, MARV entry inh 0.58µM, LASV entry inh 1.03µM, HCMV inh -98.1, WI-38 cytotox inactive, PNC assembly inh 5.01µM and PC3M caspase inactive.
CC1CCc2c(sc3nnn(Cc4ccccc4)c(=O)c23)C1 (stereo not drawn) was read as VACV Venus inh inactive, MARV entry inh inactive, LASV entry inh inactive, HCMV inh inactive and VACV mCherry inh inactive.
Screening Cc1nc(-c2cnn(-c3ccccc3)c2)c2cc(C)oc2n1 returned HCV inh 7.08µM, VACV Venus inh inactive, MARV entry inh inconclusive, LASV entry inh inactive, HCMV inh inactive, VACV mCherry inh inconclusive, HCV inh confirm 15.8µM and HCV cytotox inactive.
For CCN(CC)C1CCN(C(=O)c2cnn(-c3ncc4c(n3)-c3ccccc3CCC4)c2COC)C1 (stereo not drawn) the results were VACV Venus inh inactive and VACV mCherry inh inactive.
`COc1ccc(OC)c2nc(-c3ccc4c(c3)OCO4)ccc12` gave HCV inh 4.47µM, VACV Venus inh inactive, MARV entry inh inconclusive, LASV entry inh inconclusive, HCMV inh inactive, VACV mCherry inh inconclusive, HCV inh confirm 8.87µM and HCV cytotox inactive.
Screening CCN1CCN(c2ccc(S(=O)(=O)N3CCCCC3)cc2NC(=O)c2ccc(F)cc2)CC1 returned HCV inh inactive, VACV Venus inh inactive, MARV entry inh inconclusive, LASV entry inh inactive, HCMV inh inactive and VACV mCherry inh inactive.
Screening CCOc1ccc(C(=O)C(CCC(CN(C)C)C(=O)c2ccc(OCC)cc2)CN(C)C)cc1 (stereo not drawn) returned HCV inh 3.16µM, MARV entry inh 1.03µM, LASV entry inh 4.11µM, HCMV inh -98.9, HCV inh confirm 7.91µM and HCV cytotox 7.91µM.
`CC(=O)N(C1CC(C)C(C#N)(C#N)C1(C#N)C#N)N(C)C` (stereo not drawn) gave HCV inh 6.31µM, VACV Venus inh inactive, MARV entry inh inconclusive, LASV entry inh inactive, HCMV inh inactive, VACV mCherry inh inconclusive, HCV inh confirm inactive and HCV cytotox inactive.
Cc1c2ccncc2c(C)c2c1[nH]c1ccccc12 was read as HCV inh inconclusive, VACV Venus inh 10µM, MARV entry inh 4.11µM, LASV entry inh 6.51µM, VACV mCherry inh 11.2µM, HeLa G2M arrest inconclusive, WI-38 cytotox inactive, PNC assembly inh inconclusive and PC3M caspase inactive.
For C[C@H]1CC[C@H]2C(=O)O[C@H](COc3ccc(C(C)(C)C)cc3)CN2[C@@H]1c1ccc(Br)cc1 the results were MARV entry inh inactive.
For COc1ccccc1-n1c(/C=C/c2ccccc2)nc2ccccc2c1=O the results were VACV Venus inh inactive, LASV entry inh inactive, HCMV inh inactive and VACV mCherry inh inactive.
For CC[N@+]1(C)CCC[C@H](OC(=O)C(O)(c2ccccc2)c2ccccc2)C1 the results were MARV entry inh inactive.
Screening CCOc1nc(Nc2ccc([N+](=O)[O-])cc2)nc(NC(C)(C)C)n1 returned HCV inh inconclusive, VACV Venus inh inactive, MARV entry inh inconclusive, LASV entry inh inconclusive, HCMV inh inactive and VACV mCherry inh inactive.
O=C(Nc1ccccc1C(F)(F)F)c1ncoc1-c1ccco1 was read as VACV Venus inh inactive, LASV entry inh inactive, HCMV inh inactive and VACV mCherry inh inactive.
Cc1ccc(NC(=O)CCC2CC(C)(C)OC2=O)cc1 (stereo not drawn) was read as HCV inh 3.98µM, VACV Venus inh inactive, MARV entry inh inactive, LASV entry inh inactive, HCMV inh inactive, VACV mCherry inh inactive, HCV inh confirm inactive and HCV cytotox inactive.
Screening Oc1c(N=Nc2ccccn2)ccc2ccccc12 returned HCV inh 2.51µM, VACV Venus inh inconclusive, MARV entry inh 3.98µM, LASV entry inh 1.58µM, HCMV inh -101.4, VACV mCherry inh inconclusive, HCV inh confirm 17.7µM and HCV cytotox inconclusive.

Source: PubChem BioAssay (National Center for Advancing Translational Sciences (NCATS))
